Inconclusive results are not listed. Entries that show only a call come without a potency. A number with no mark means an inactive call. Activity calls are given as the source filed them. Unless noted, calls follow the shape of the full dose curve.

Sequence of Beta-2 adrenergic receptor (Homo sapiens) (P07550 whole entry, looked up): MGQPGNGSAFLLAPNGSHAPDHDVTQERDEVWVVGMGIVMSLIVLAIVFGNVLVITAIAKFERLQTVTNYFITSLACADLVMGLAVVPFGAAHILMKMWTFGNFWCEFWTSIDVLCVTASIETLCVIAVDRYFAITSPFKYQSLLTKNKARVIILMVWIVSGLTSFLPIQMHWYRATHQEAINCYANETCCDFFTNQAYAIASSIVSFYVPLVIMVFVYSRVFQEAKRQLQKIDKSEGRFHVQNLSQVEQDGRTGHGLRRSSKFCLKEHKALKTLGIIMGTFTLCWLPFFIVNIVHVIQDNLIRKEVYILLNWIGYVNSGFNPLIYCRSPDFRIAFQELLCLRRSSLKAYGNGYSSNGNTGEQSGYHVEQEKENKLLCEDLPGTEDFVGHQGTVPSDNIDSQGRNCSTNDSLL

One test concerns the target Beta-2 adrenergic receptor (Homo sapiens) (UniProt P07550). Kind of test: Adrenergic beta2 receptor (ADRB2) small molecule agonists, cell-based qHTS assay (AID 1963593).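 Also: CHO cells stably overexpressing human ADRB2.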 The settings on record: CHO-ADRB2 cells, cAMP HTRF, 30 min; series mostly up to 92.4 µM. Put shortly: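 CHO cells stably over-expressing ADRB2 were plated overnight at 37C, then dosed with compounds plus a stimulation mix containing 100uM IBMX and 25uM Ro-20-1724 for 0.5hr at room temperature. cAMP was measured by HTRF competition, 1hr.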
For orientation: Quantitative high-throughput screening tests each substance at several concentrations.
In the case of `Oc1ccc(C2(c3ccc(O)cc3)CC3CC2C2CCCC32)cc1` (stereo unspecified), the Potency entry was “inactive”. The same measure, in the same setting: the result for `CC(C)(C)c1ccc(C(=O)O)cc1` reads “inactive”; that for `C/C=C1\[C@H]2C=C(C)C[C@]1(N)c1ccc(=O)[nH]c1C2`, “inactive”. In the case of `CC1=CC(=C(c2ccc(N)cc2)c2ccc(N)cc2)C=CC1=N`, the activation was -33.8% [at 8.39 µM].

In the case of `CC1(C)[C@@H](O)CC[C@]2(C)[C@H]3C(=O)C=C4[C@@H]5C[C@@](C)(C(=O)O)CC[C@]5(C)CC[C@@]4(C)[C@]3(C)CC[C@@H]12`, the Potency result is “inactive”. Turning to `CC(C)C(O)(c1ccc(OC(F)(F)F)cc1)c1cncnc1` (stereo unspecified), the Potency result was “inactive”. For `Cc1cccc(Nc2ccccc2)c1`, the Potency entry was “inactive”. On the same count and under the same terms, the result for `Cc1ccc([N+](=O)[O-])c(N)c1` reads “inactive”. The same measure, in the same setting: in the case of `CC(=O)[O][Al]` it was “inactive”; in that of `CCc1ccc2c(c1)C(=O)c1ccccc1C2=O`, “inactive”; in that of `CCCCOC(=O)CO`, “inactive”. For `N#CCCCC(C#N)CCC#N` (stereo unspecified), the Potency entry is “inactive”.

The target of another test is D(2) dopamine receptor (Homo sapiens) (UniProt P14416). Nature of the test: Dopamine D2 receptor (DRD2) small molecule agonists, cell-based qHTS assay (AID 1963594). Also: nearly all actives have a fitted effect of over 35% in size. Also: potency is read from the fitted curve at half-maximal effect. The settings on record: HEK293-DRD2 cAMP HTRF, agonist mode, 30 min; series mostly up to 92.4 µM. An outline of the steps: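 HEK293 cells stably expressing human DRD2, pre-treated with PDE inhibitor Ro20-1724 (0.1 mM final) and compound 10 min at room temperature, then stimulated with NKH477 (200nM […]) for 30 min. cAMP read by HTRF (665/620 nm).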
Sequence of D(2) dopamine receptor (Homo sapiens) (P14416 whole entry, looked up): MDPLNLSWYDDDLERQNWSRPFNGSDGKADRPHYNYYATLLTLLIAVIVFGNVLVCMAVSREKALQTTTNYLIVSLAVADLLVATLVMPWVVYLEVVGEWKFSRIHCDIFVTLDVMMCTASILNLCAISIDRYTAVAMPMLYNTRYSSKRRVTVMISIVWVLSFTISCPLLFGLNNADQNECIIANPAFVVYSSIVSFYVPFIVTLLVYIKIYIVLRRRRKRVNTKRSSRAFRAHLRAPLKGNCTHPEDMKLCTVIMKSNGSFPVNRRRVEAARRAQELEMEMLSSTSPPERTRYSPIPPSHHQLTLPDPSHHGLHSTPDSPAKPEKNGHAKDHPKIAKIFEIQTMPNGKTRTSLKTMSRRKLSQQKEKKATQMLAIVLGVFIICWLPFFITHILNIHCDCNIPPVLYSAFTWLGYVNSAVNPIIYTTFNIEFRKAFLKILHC
Turning to `CN(CCCN1c2ccccc2CCc2ccccc21)CC(=O)c1ccc(Cl)cc1`, the Potency entry is “inactive”. On the same count and under the same terms, the result for `Oc1ccc(C2(c3ccc(O)cc3)CC3CC2C2CCCC32)cc1` (stereo unspecified) reads “inactive”. Same read-out and setting: in the case of `CC(CO)(CO)CO` it was “inactive”; in that of `CC(C)(C)c1ccc(C(=O)O)cc1`, “inactive”; in that of `C/C=C1\[C@H]2C=C(C)C[C@]1(N)c1ccc(=O)[nH]c1C2`, “inactive”. As to `CCN1/C(=C/C=C/c2sc3ccccc3[n+]2CC)Sc2ccccc21`, the Potency was 14.6 µM (active). Same read-out and setting: in the case of `CCCC(=O)OC` it was “inactive”; in that of `C/C=C/C=C/CO`, “inactive”; in that of `OCCOCC#CCOCCO`, “inactive”.

For `CN(C)CCCN1c2ccccc2Sc2ccc(Cl)cc21`, the Potency entry was “inactive”. In the case of `O=C(O)Cc1ccc(Cl)cc1Cl`, the Potency result is “inactive”. Still for that read-out and setting: the result for `CC(=O)OC(C)OC(C)=O` reads “inactive”. The same measure, in the same setting: the result for `CCN(CC)CCOC(=O)C(c1ccccc1)C1CCCCC1` (stereo unspecified) reads “inactive”. For the compound `CC1=CC(=C(c2ccc(N)cc2)c2ccc(N)cc2)C=CC1=N`, the activation is -0.554% [at 8.39 µM]. Regarding `CC(=O)OCC(C)OC(C)=O` (stereo unspecified), the Potency entry was “inactive”. Same read-out and setting: the result for `O=[N+]([O-])c1cccc(C(F)(F)F)c1` reads “inactive”; that for `CC1(C)[C@@H](O)CC[C@]2(C)[C@H]3C(=O)C=C4[C@@H]5C[C@@](C)(C(=O)O)CC[C@]5(C)CC[C@@]4(C)[C@]3(C)CC[C@@H]12`, “inactive”. On the same count and under the same terms, in the case of `O=C(/C=C/c1ccccc1)OCCc1ccccc1` it was “inactive”; in that of `CCOC(=O)CC(=O)C(=O)OCC`, “inactive”.

`O=C(O)Cc1cc(I)c(Oc2ccc(O)c(I)c2)c(I)c1`: the Potency result was “inactive”.

`O=Cc1ccc(O)c(O)c1O`: the Potency result is “inactive”.

Regarding `C=CCCCCCCC=C`, the Potency result is “inactive”. For the compound `CC/C=C1/OC(=O)c2ccccc21`, the Potency result is “inactive”. On the same count and under the same terms, the result for `Cc1cccc(Nc2ccccc2)c1` reads “inactive”; that for `Cc1ccc([N+](=O)[O-])c(N)c1`, “inactive”. On the same count and under the same terms, the result for `CC(=O)[O][Al]` reads “inactive”. Same read-out and setting: the result for `c1ccc2c(c1)ccc1c3ccccc3ccc21` reads “inactive”; that for `CC(C)(C)c1cc(CO)cc(C(C)(C)C)c1O`, “inactive”; that for `CCCCOC(=O)CO`, “inactive”. On to `CCCCCCOC(=O)c1ccccc1`, for which the Potency entry was “inactive”. Same read-out and setting: the result for `CCN(Cc1cccc(S(=O)(=O)O)c1)c1ccc(C(=C2C=CC(=[N+](CC)Cc3cccc(S(=O)(=O)[O-])c3)C=C2)c2ccccc2)cc1` reads “inactive”; that for `On1ccccc1=S`, “inactive”; that for `O=C(c1ccccc1)C1CCCCC1`, “inactive”.

A further test has the same target. Nature of the test: Dopamine D2 receptor (DRD2) small molecule antagonists, cell-based qHTS assay (AID 1963595; active = well fitted inhibition curve with a large enough effect in the signal ratio in the repeat runs, with a control signal flat; the % refers to the signal ratio). The settings on record: HEK293-DRD2 cAMP HTRF antagonist mode; series mostly up to 92.4 µM. An outline of the steps: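 HEK293 cells stably expressing DRD2 were preincubated with 0.1 mM Ro20-1724, then with compound for 10 min at room temperature. Cells were stimulated with 200 nM NKH477 plus 12 nM quinpirole for 30 min, and cAMP was read by HTRF.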
Turning to `CN(CCCN1c2ccccc2CCc2ccccc21)CC(=O)c1ccc(Cl)cc1`, the Potency result is “inactive”. On the same count and under the same terms, the result for `CC(CO)(CO)CO` reads “inactive”; that for `C/C=C1\[C@H]2C=C(C)C[C@]1(N)c1ccc(=O)[nH]c1C2`, “inactive”. As to `CCN1/C(=C/C=C/c2sc3ccccc3[n+]2CC)Sc2ccccc21`, the activity change, negative = inhibition is -0.0645% [at 18.9 µM]. Consider `C/C=C/C=C/CO`, for which the Potency result was “inactive”. Same read-out and setting: the result for `OCCOCC#CCOCCO` reads “inactive”. On the same count and under the same terms, the result for `Cc1ccc(O)c2ncccc12` reads “inactive”; that for `CCCCN1C(=O)[C@@H]([C@H](O)C2CCCCC2)NC(=O)C12CCN(Cc1ccc(Oc3ccc(C(=O)O)cc3)cc1)CC2`, “inactive”; that for `O=C(O)Cc1ccc(Cl)cc1Cl`, “inactive”. With `CC(=O)OC(C)OC(C)=O`, the Potency result is “inactive”. For the compound `CC1=CC(=C(c2ccc(N)cc2)c2ccc(N)cc2)C=CC1=N`, the activity change, negative = inhibition was 0.406% [at 8.38 µM]. On to `CC(=O)OCC(C)OC(C)=O` (stereo unspecified), for which the Potency result is “inactive”. The same measure, in the same setting: in the case of `O=[N+]([O-])c1cccc(C(F)(F)F)c1` it was “inactive”; in that of `CC1(C)[C@@H](O)CC[C@]2(C)[C@H]3C(=O)C=C4[C@@H]5C[C@@](C)(C(=O)O)CC[C@]5(C)CC[C@@]4(C)[C@]3(C)CC[C@@H]12`, “inactive”. On the same count and under the same terms, in the case of `CCOC(=O)CC(=O)C(=O)OCC` it was “inactive”; in that of `CC(C)C(O)(c1ccc(OC(F)(F)F)cc1)c1cncnc1` (stereo unspecified), “inactive”.

Turning to `O=Cc1ccc(O)c(O)c1O`, the Potency result is “inactive”. Still for that read-out and setting: the result for `C=CCCCCCCC=C` reads “inactive”; that for `Cc1cccc(Nc2ccccc2)c1`, “inactive”; that for `Cc1ccc([N+](=O)[O-])c(N)c1`, “inactive”. The same measure, in the same setting: the result for `CC(=O)[O][Al]` reads “inactive”; that for `c1ccc2c(c1)ccc1c3ccccc3ccc21`, “inactive”. The same measure, in the same setting: the result for `CCc1ccc2c(c1)C(=O)c1ccccc1C2=O` reads “inactive”; that for `CC(C)(C)c1cc(CO)cc(C(C)(C)C)c1O`, “inactive”. For the compound `CCCCOC(=O)CO`, the Potency entry is “inactive”. Same read-out and setting: in the case of `CCCCCCOC(=O)c1ccccc1` it was “inactive”; in that of `CC(C)c1ccccc1`, “inactive”; in that of `CCN(Cc1cccc(S(=O)(=O)O)c1)c1ccc(C(=C2C=CC(=[N+](CC)Cc3cccc(S(=O)(=O)[O-])c3)C=C2)c2ccccc2)cc1`, “inactive”. Still for that read-out and setting: the result for `On1ccccc1=S` reads “inactive”; that for `N#CCCCC(C#N)CCC#N` (stereo unspecified), “inactive”; that for `O=C(c1ccccc1)C1CCCCC1`, “inactive”.

These data come from PubChem BioAssay (Tox21).
